# Publication PMC11024108
# Molecular target: T1, Monocarboxylate transporter 1 (UniProt P53985)
# T1 sequence: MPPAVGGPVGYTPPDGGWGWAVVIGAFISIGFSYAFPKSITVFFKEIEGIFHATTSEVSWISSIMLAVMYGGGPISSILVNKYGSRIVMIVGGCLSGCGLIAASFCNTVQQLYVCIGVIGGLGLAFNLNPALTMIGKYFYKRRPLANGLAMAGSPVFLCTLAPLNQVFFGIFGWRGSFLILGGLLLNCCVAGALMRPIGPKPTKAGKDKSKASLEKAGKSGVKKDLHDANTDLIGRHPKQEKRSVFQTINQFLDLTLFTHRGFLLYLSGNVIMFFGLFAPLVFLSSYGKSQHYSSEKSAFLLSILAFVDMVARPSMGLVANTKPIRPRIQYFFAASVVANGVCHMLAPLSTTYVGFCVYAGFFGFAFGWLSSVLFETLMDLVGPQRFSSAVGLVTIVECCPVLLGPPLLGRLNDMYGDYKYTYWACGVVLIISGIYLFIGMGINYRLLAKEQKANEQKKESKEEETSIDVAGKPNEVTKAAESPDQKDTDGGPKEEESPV
# Assay: cross-link between two proteins; cross-linking mass spectrometry
substance,measurement,value
"Sodium/potassium-transporting ATPase subunit alpha-1, P05023",listed as a hit,yes
